# Screens deposited in PubChem by National Center for Advancing Translational Sciences (NCATS).
# Shown are actives, neighbours in structure and some others; about 2.4% of the full set was active somewhere.
# D2 ag-1 – human D2 receptor agonism in beta-arrestin assay; 360,000 compounds, 0.084% hits; DiscoveRx PathHunter D2 beta-arrestin, luminescence, 90 min; 100% = 57 uM dopamine signal; activation, % (concentration not given with the values); P14416; AID 624465; in the data active means activation above about 40%; inconclusive means between about 15% and that limit
# Target sequence (P14416 whole entry, looked up): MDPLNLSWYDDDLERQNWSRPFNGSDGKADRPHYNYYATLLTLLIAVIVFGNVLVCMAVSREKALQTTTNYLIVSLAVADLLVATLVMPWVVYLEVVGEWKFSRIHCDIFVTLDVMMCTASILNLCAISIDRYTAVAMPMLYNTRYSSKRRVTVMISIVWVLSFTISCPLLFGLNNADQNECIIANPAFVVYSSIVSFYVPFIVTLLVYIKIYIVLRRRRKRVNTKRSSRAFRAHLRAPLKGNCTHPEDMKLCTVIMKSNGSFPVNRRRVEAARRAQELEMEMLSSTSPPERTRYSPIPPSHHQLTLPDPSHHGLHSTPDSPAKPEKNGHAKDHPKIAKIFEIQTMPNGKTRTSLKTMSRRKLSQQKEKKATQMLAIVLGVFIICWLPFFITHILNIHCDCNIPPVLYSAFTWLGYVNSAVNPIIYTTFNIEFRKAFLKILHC
#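 Agonist mode: compounds alone added to overnight-plated D2 PathHunter cells for 90 min at 37 C, with 57 uM final dopamine (EC100) defining full response. Beta-arrestin recruitment detected by chemiluminescent reagent, read after 1 h at ambient temperature.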
# D2 PAM-1 – D2 dopamine receptor (human) potentiation; P14416; HEK293 T-REx D2, calcium flux, EC20 dopamine potentiation; potentiation, % at 10 µM; 340,000 compounds, 0.34% hits; AID 485347;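 active means potentiation over 3 SD above the plate norm, cut at about 30% in these data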; further: 0% is about no effect
#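 Calcium flux readout, no-wash dye, 1 read/s. Inducible HEK293 Trex D2 line, overnight 30 C. Compound alone 180 s (agonist flags), then EC20 dopamine, another 180 s to score potentiation.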
# D2 antagonist – antagonists of human D2 dopamine receptor; P14416; HEK293 TREx D2 cells, calcium flux, dopamine EC80; inhibition, % at 10 µM; 340,000 compounds, 2% hits; AID 485344; in the data active means inhibition above about 30%; inactive means below that, where a call was filed; further: 0% is about no effect
#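 Inhibition of EC80 dopamine-driven calcium flux, recorded kinetically, defines activity here; cells are a tetracycline-induced HEK293 T-REx line expressing force-coupled D2.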
# D2 PAM-2 – potentiates the human D2 dopamine receptor allosterically | DiscoveRx D2 beta-arrestin cells, luminescence, 90 min; 100% = 57 uM dopamine signal | 360,000 compounds, 0.23% hits | AID 624464 | P14416 | potentiation, % (no concentration beside the values); in the data active means potentiation above about 50%; inconclusive means mostly about 30% to 49%
#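 D2 cells co-treated with compound plus 50 nM dopamine (EC20) for 90 min at 37 deg C to detect potentiation. Beta-arrestin recruitment was read as enzyme-fragment luminescence after 1 h at ambient temperature. Full response was set by 57 uM dopamine.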
# D2 ag-2 – agonists of human D2 dopamine receptor | HEK293 T-REx D2 cells, calcium flux agonist mode | AID 485358 | activation, % at 2 µM | P14416 | 340,000 compounds, 0.53% hits;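 active means activation over 3 SD above normal in the single-dose calcium agonist read, cut at about 30% in these data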; further: 0% is about no effect
#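 In this primary screen, compounds producing a positive calcium signal within 180 s of addition to tetracycline-induced, force-coupled HEK293 Trex D2 cells are flagged; cells are dye-loaded with a no-wash calcium kit beforehand.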
# * marks the source's active call; other numbers are inactive results; ? = inconclusive; / = no result given.
SMILES,D2 ag-1,D2 PAM-1,D2 antagonist,D2 PAM-2,D2 ag-2
COc1ccc(CNC(=O)c2cc3cccc4c3n2CC(C)S4)c(OC)c1 (stereo not given),/,6.4,/,/,-0.4
O=C(CN(CCCN1CCOCC1)C(=O)Cn1nnc(-c2ccc(F)cc2)n1)NC1CCCCC1,-3.8,-9.7,1.5,-13.9,0.8
COc1cc(-c2nc(-c3ccc(C)nc3OC)no2)cc(OC)c1OC,/,-8.2,1.5,/,1.4
O=C(NC(CO)C(O)c1ccc([N+](=O)[O-])cc1)C(Cl)Cl (stereo not given),4.2,-16.2,51.9*,-4.8,2.4
COc1ccc(/C=C\c2onc(C)c2S(=O)(=O)N2CCC(C(=O)Nc3ccc(F)cc3F)CC2)cc1,/,1.8,/,/,0.4
COc1cc(CNC2CCCC2)c(Br)cc1OC1CCCC1,-17.8,-19.5,-3.2,-20.7,1.3
O=C(Cc1noc2ccccc12)NNC(=S)Nc1ccccc1,-6.5,/,/,-10.1,/
Cc1ccc(CNC(=O)C2CCCN(S(=O)(=O)c3c(C)noc3/C=C/N(C)C)C2)cc1 (stereo not given),-4.4,4.2,-13.6,-11.1,0.2
N#CC(C#N)=C1C=C2C=C(N3CCCCCC3)CCC2CC1 (stereo not given),?,-19.0,82.9*,9.7,153.9*
Cc1nc(SCC(=O)Nc2ccc(F)cc2)c(C#N)c(C)c1CC(=O)c1ccc(Br)cc1,-3.2,0.7,44.1*,-4.4,-0.5
O=c1[nH]c2cc3c(cc2cc1C(c1nnnn1C1CCCC1)N1CCCc2ccccc21)OCCO3 (stereo not given),-2.3,42.7*,0.7,25.1,0.6
Oc1ccc(NCc2ccccc2OCc2ccccc2)cc1,?,-13.7,-2.0,96.8*,-0.1
CCOC(=O)CC1C(=O)NCCN1c1nc2c(C)cccn2c(=O)c1/C=C1\SC(=S)N(CC(C)C)C1=O (stereo not given),/,-1.9,18.7,/,32.6*
O=C(NC1CCCCC1)c1cc(-c2ccccc2Cl)on1,-4.0,0.5,2.2,-6.9,-0.4
O=C(CN1CCCC1)NC(c1ccccc1)c1ccccc1,-2.1,-6.1,-6.2,-13.0,1.7
CSc1oc(-c2ccccc2)nc1S(=O)(=O)c1ccc(C)cc1,-3.9,0.6,34.3*,-3.5,2.5
Cc1ccc(C2C(C(=O)c3cccs3)=C(O)C(=O)N2CCN2CCOCC2)o1 (stereo not given),-4.5,37.8*,11.3,-10.4,-2.2
COc1ccccc1CCN1CCCC(CN(C)C(=O)c2ccoc2)C1 (stereo not given),-2.0,-11.0,41.9*,-27.3,0.0
CCc1ccc(C(=O)c2cn(CC(=O)NCc3ccc(C)cc3)c3nc(C)ccc3c2=O)cc1,/,-4.3,/,/,0.0
CC(C)c1ccccc1NC(=O)CNCCOc1ccccc1F,0.9,-25.8,46.1*,-11.2,30.8*
COc1cc(C2C3=C(Nc4nc(N)[nH]c(=O)c42)c2ccccc2C3=O)ccc1O (stereo not given),-3.2,12.2,-10.0,-4.5,-0.2
Cc1ccc(-n2nc3c([n+]2[O-])CCc2nonc2-3)cc1,7.3,4.1,52.9*,-3.4,-1.7
Cc1cccc(-n2c(=O)c3c(c4cc(C)ccc4n3C)n(Cc3ccccc3F)c2=O)c1,/,8.1,/,/,-0.4
O=C(CCN1C(=O)CSc2ccccc21)Nc1ccc(C(F)(F)F)cc1,3.2,-14.3,88.1*,-6.0,1.1
CN(Cc1nc(-c2ccccc2)no1)C(=O)c1ccc2c(c1)OCO2,3.7,-12.8,-13.7,-14.9,-0.5
SMILES,D2 ag-1,D2 PAM-1,D2 antagonist,D2 PAM-2,D2 ag-2
c1ccc2c(c1)CCc1c-2nc2ccccc2c1N1CCOCC1,-3.8,-14.0,36.6*,-16.0,0.7
CCOC(=O)c1ccc(NC(=O)c2cc(=O)c3ccc(C)c(C)c3o2)cc1,/,2.9,/,/,0.0
COc1ccc(NC(=O)N2CCN(C(=O)Nc3ccc(OC)cc3)CC2)cc1,-4.2,-2.6,9.9,-3.1,0.2
c1ccc(N2CCN(CC3CCCCC3)CC2)cc1,?,-19.5,68.2*,-3.0,71.0*
CCn1cnc2c(cnn2-c2ccccc2)c1=O,0.0,-8.7,26.4,-3.2,-0.5
O=C(Nc1ccccc1)/C(=C\c1ccc2c(c1)OCO2)NC(=O)c1ccco1,-0.3,-7.6,30.0*,-2.4,-0.8
O=S1(=O)CC(O)C(NCCO)C1 (stereo not given),0.7,-1.8,-47.8,-1.7,1.0
COc1cccc(OC)c1OCCCCN1CCCC1,0.4,-11.0,2.7,-30.6,0.0
CCc1ccc(N2CC(C(=O)OCc3csc(CC(=O)Nc4ccccc4C)n3)CC2=O)cc1 (stereo not given),-4.5,55.7*,-5.3,-2.9,0.7
O=c1c2ccccc2n(Cc2c(F)cccc2Cl)c(=O)n1Cc1ccccc1,/,-2.6,/,/,0.4
COCCNC(=O)CN(c1cc(Cl)ccc1OC)S(=O)(=O)c1ccc(C)c([N+](=O)[O-])c1,-3.6,-3.7,58.8*,-6.2,0.2
CCOC(=O)c1cnc2cc(C(F)(F)F)ccc2c1N1CCN(c2ccc(F)cc2)CC1,/,27.4,/,/,/
c1cc2c(cc1C1=Nn3c(nnc3C3CCCCC3)SC1)OCO2,1.4,13.2,33.3*,-13.6,-2.0
CCCn1c(N)c(Sc2ccccc2)c(=O)n(CCC)c1=O,-0.6,-7.7,49.0*,1.0,-0.1
CC(=O)OC[C@H]1O[C@H](CCO/N=C(\C)CCN2CCCc3nc(C)c(C)cc32)C=C[C@@H]1OC(C)=O,/,-23.7,78.2*,/,65.0*
c1ccc(CN2CCN(c3nc4ccccc4n4cnnc34)CC2)cc1,-5.1,-32.0,67.8*,-5.1,0.8
CC(=O)Nc1cc2c(cc1C(=O)c1ccc(C)cc1)OCCO2,-3.2,-5.7,33.5*,-1.8,0.9
Cc1cc(Oc2ccc(C#N)cc2)nc(NCc2ccccc2)n1,-0.8,28.4,42.4*,-5.2,1.1
CS(=O)(=O)Nc1cccc(C2=NN(C(=O)CCCC(=O)O)C(c3cccs3)C2)c1 (stereo not given),-2.8,-1.5,13.3,-9.5,-0.8
CCC12CN3CC(C)(CN(C1)C3c1c[nH]c3ccc(OC)cc13)C2=O (stereo not given),/,-0.4,/,/,3.8
Cc1ccccc1Nc1nn2c(=O)c3ccc(C(=O)NCC(C)c4ccccc4)cc3nc2s1 (stereo not given),/,/,/,/,-0.6
Nc1ncccc1OCc1cccc(C(F)(F)F)c1,4.9,31.6*,-10.5,2.3,-0.4
O=C(O)CCn1c(SCc2ccccc2)nc2ccccc21,-1.2,-5.1,-0.5,-12.2,0.2
COC(=O)CN1C(=O)C(C)(C)Oc2ccc(C(=O)Nc3ccccc3F)cc21,2.7,31.1*,18.5,-2.6,-0.7
Cc1ccc[n+](CC(=O)N2CCCc3ccccc32)c1,3.0,-15.6,31.2*,-11.8,0.6
